Screens: PubChem, National Center for Advancing Translational Sciences (NCATS)
FUS yeast rescue: qHTS for Suppressors of FUS Proteinopathy: Primary screen using FUS-linked yeast assay. Potency, µM (series often up to 76.6 µM), hits mostly activators. S. cerevisiae FUS-expressing, growth rescue, OD600, 24 h. hit rate 0.24% among 390,000;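 note: plate controls were DMSO vehicle for no effect and reference control for full effect; nearly all actives have a fitted effect of over 55% in size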
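Steps: raffinose overnight preculture; dilution to OD 0.005 in 2% galactose minimal medium; compound addition (concentration series); 24hr at 30C, 99% humidity; absorbance read at 600 nm.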
TDP-43 yeast inh: qHTS of TDP-43 Inhibitors. hit rate 1.8% among 410,000. TDP-43 expressing yeast growth rescue, BacTiter-Glo, 24 h. AID 652104, 2013. Potency, µM (highest dose often 46.1 µM), for inactives: at the highest dose growth rescue (activation), hits mostly activators; note: % of control where 0% means no effect; nearly all actives have a fitted effect of over 50% in size
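Galactose-induced TDP-43 yeast, OD600=0.02, compound pinned; 24 hr, 30 deg C; BacTiter-Glo luminescence for growth. Inhibitors of TDP-43 toxicity read as activators.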
Abeta rescue: qHTS for compounds that reverse cellular toxicity of Amyloid beta (A-beta) peptide in yeast: Primary Screen; yeast expressing A-beta42, growth rescue, OD600, 48 h; response scale: 0% DMSO, 100% iron-clioquinol control; Potency, µM (titrated, usually from 46.1 µM), actives largely listed as activators; hit rate 0.063% among 410,000; note: nearly all actives have a fitted effect of over 55% in size
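Yeast A-beta toxicity model in growth medium with pinned compounds, 48 h at 30 C; growth read as absorbance at 600 nm. Normalized to FeCl3/clioquinol equimolar mix (positive) and DMSO (negative).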
aSyn yeast inh: qHTS of alpha-syn Inhibitors; Yeast expressing alpha-synuclein, growth rescue, BacTiter-Glo, 24 h; Potency, µM (doses to about 46.1 µM), for the others: top-dose growth rescue (activation), usual class: activators; hit rate 0.14% among 370,000; AID 652106, 2013; note: % of control where 0% means no effect; nearly all actives have a fitted effect of over 65% in size
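Readout is rescue of growth in alpha-synuclein-expressing yeast, so inhibitors of toxicity appear as activators. Growth after 24 hr at 30 deg C in galactose medium is quantified by luminescence.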
The depositor's hits bear a star; i = inactive; u = inconclusive; x = no result shown; ! = not confirmed by another sample; [ ] = another dose, or the depositor's remark. Compounds with a hit are over-represented: about 2.1% of the library has one in this group of screens. Calls come from the whole dose curve; as a rule, active = well fitted curve in the direction sought with a large enough effect; inconclusive = small, poorly fitted or top-dose-only effect, or another doubt; inactive = no such curve, though single readings can be large; an effect the other way counts as inactive or inconclusive. Potency is the fitted concentration of half-maximal effect.

SMILES	FUS yeast rescue	TDP-43 yeast inh	Abeta rescue	aSyn yeast inh
COc1ccc2c(c1)c(=O)oc1cc(OCC(=O)NC3CCCCC3)ccc12	i	15.8µM*	u	0.2%
O=C(NCc1ccc(C(=O)NC2CCCC2)cc1)c1cccc(Br)c1	i	x	x	x
O=C1CC(c2nc3ccccc3n2Cc2c(F)cccc2Cl)CN1c1cccc(C(F)(F)F)c1 (stereo not drawn)	i	25.1µM*	i	x
COc1ccc(N2CCN(C(=S)NC(=O)c3cccs3)CC2)c([N+](=O)[O-])c1	i	22.4µM*	u	8.8%
CC(=NCc1cccc(Cl)c1)c1nc(-c2ccco2)oc1O	i	11.2µM*	i	-1.6%
O=c1c2ccccc2nnn1CCc1ccccc1	i	u	i	-6.2%
COc1ccc(C2Nc3ccccc3C(=O)N2Cc2ccco2)cc1COc1c(C)cccc1C (stereo not drawn)	x	x	x	1.6%
CCOc1ccc(/C=C/C2=Cc3c(sc(NC(=O)CSc4n[nH]c(N)n4)c3C#N)C(C)(C)C2)cc1	8.91µM*	-10.9%	i	0.1%
CN1OC[C@@H]2CN(C(=O)Cc3ccccc3)[C@H](c3ccccc3Br)C[C@@H]21	i	0.0%	i	0.7%
Cc1ccc2oc(C(=O)NCc3ccc4c(c3)OCO4)c(C)c2c1	i	22.4µM*	i	-4.5%
Cc1cccc(-c2nc(C)c(CCNC(=O)c3cccs3)s2)c1	i	15.8µM*	i	-21.5%
O=C(NCCCN1CCN(c2ccc(F)cc2)CC1)Nc1ccccc1	i	x	x	x
CC1(C(=O)NS(=O)(=O)Cc2ccccc2)CCN1C(=O)c1ccc(C2CCCCC2)cc1 (stereo not drawn)	i	20µM*	i	-46.5%
O=C(CSc1nc2ccccc2n1Cc1cccc(F)c1)NCc1ccccc1	i	22.4µM*	i	x
COc1ccc(OC)c(C(=O)c2coc3ccc(OC(C)=O)cc23)c1	i	-14.9%[0.397 µM]	i	18.9%
O=C1CC(=C2c3ccccc3-c3ccccc32)C(=O)N1CCN1CCN(c2ccccc2)CC1	39.8µM*	-28.6%	i	-0.8%
Cc1onc(-c2ccccc2Cl)c1C(=O)Nc1ccc(-n2nncc2-c2ccco2)cc1	8.91µM*	-14.1%	i	9.8%
Cc1cccc(NC(=O)CC2C(=O)OCCN2Cc2ccccc2)c1 (stereo not drawn)	i	14.1µM*	i	x
Cc1cc(Br)ccc1NC(=O)COC(=O)c1ccccc1OCC(=O)N(C)C	x	x	x	2.3%
COc1ccc(S[C@]2(C(=O)NCc3ccccc3)CC(=O)N[C@@H]2c2ccc(OC)cc2)cc1	i	x	x	x
C#CCNC(=O)C[C@@H]1C(=O)N(CC=C)/C2=C/CCCCC[C@]21C(=O)OCC	i	x	x	x
Fc1ccccc1-c1n[nH]c(=S)n1N=Cc1ccc(OCc2ccccc2)cc1	i	x	x	x
O=C(c1ccc(-c2cccc([N+](=O)[O-])c2)o1)N1CCN(c2ccc([N+](=O)[O-])cc2)CC1	i	-7.8%	i	1.1%
Oc1c(Br)cc(Br)cc1CNc1cnc2ccccc2c1	i	20µM*	i	15.3%
O=C(NNc1ccccc1F)c1ccccc1	i	-17.0%[1.82 µM]	i	8.5%
SMILES	FUS yeast rescue	TDP-43 yeast inh	Abeta rescue	aSyn yeast inh
Cc1ccc(C(=O)N2CCN(S(=O)(=O)c3cc(Br)ccc3Br)CC2)o1	i	20µM*	i	-32.8%
Cc1ccc(Cc2c(-c3cccc(Cl)c3)nc3ccc(Br)cn23)cc1	u	u	i	-20.3%
O=C(CSCC(=O)N1CCCCC1)Nc1nc(-c2ccccc2)c(-c2ccccc2)s1	17.8µM*	u	i	-2.4%
COCCCNC(=O)C[C@H]1C[C@@]2(C(=O)OC)C(=C[C@H](C(C)C)O[C@@H]2C2CC2)N(CCc2ccc(OC)c(OC)c2)C1=O	i	x	x	x
NC(Cc1ccc(C(F)(F)F)cc1)c1csc(NC(=O)NCCc2ccccc2)n1 (stereo not drawn)	22.4µM*	0.0%	i	-36.5%
Cc1ccccc1CN1c2ccccc2S(=O)(=O)c2ccccc21	i	2.5%	i	x
Cn1nnc2c(NCc3ccc(Cl)cc3)ncnc21	i	11.2µM*	i	x
O=C(CSc1nnc2ccc3ccccc3n12)Nc1ccccc1Cl	i	17.8µM*	i	x
COCCNc1nc2cc(-c3ccccc3C)sc2c(=O)n1C	u	0.0%	i	0.2%
O=C(CN1N=C(C(F)(F)F)CC1(O)c1ccc([N+](=O)[O-])cc1)c1ccccc1 (stereo not drawn)	i	15.8µM*	i	16.1%
Cc1cccc(CCNc2ncnc3onc(-c4ccc(Cl)cc4)c23)c1	i	35.5µM*	i	x
